Sfp PPTase inh: inhibitors of Bacillus subtilis Sfp phosphopantetheinyl transferase; Potency, µM, hits mostly inhibitors; 310,000 compounds, 3.5% hits; Q9F4F7; Biochemical Sfp PPTase activity, qHTS;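 note: the enzyme is Sfp with the accession as filed and its product quenches rhodamine fluorescence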
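With Hepes-Na pH 7.6 buffer containing 10 mM MgCl2, Sfp (15 nM) modified BHQ-2-YbbR (12.5 uM) using rhodamine-CoA (5 uM). Two reads 30 minutes apart at 525/598 nm yielded each well's rate.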
VDR inhibitor: inhibitors of human vitamin D receptor; P11473; VDR-SRC2-3 peptide fluorescence polarization, 2 h; Potency, µM, actives largely listed as inhibitors; 400,000 compounds, 0.93% hits; AID 504847
Target sequence (P11473 whole entry, looked up): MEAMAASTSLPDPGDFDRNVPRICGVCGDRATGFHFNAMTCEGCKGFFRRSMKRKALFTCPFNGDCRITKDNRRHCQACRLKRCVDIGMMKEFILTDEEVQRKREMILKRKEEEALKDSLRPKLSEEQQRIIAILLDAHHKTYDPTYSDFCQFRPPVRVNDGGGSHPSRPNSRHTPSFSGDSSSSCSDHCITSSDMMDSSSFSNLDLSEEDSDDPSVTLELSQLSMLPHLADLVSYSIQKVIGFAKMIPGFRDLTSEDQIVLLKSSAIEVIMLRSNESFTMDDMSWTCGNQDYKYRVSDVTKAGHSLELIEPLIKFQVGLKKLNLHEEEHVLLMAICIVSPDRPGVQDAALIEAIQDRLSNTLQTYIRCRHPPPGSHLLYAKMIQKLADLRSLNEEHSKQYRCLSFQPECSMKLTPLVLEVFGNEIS
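Inhibition of the VDR/SRC2-3 peptide interaction is quantified by fluorescence polarization. Compounds (23 nl, pintool) incubate with the reagents for 2 hours at ambient room temperature.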
ALOX12 inh: inhibitors of human 12S-lipoxygenase ALOX12; P18054; purified 12hLO, xylenol orange hydroperoxide absorbance; Potency, µM (series often up to 108 µM), hits mostly inhibitors; 580,000 compounds, 1.1% hits; AID 1671190
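Purified human 12hLO at 150 nM in 25 mM Hepes, 0.01% Triton X-100, pH 7.0, preincubated 15 min at room temperature with compound. Reaction started with 40 uM arachidonic acid, 30 min at room temperature. Hydroperoxide measured by Fe-xylenol orange, 573/405 nm absorbance ratio.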
G9a inh: inhibitors of human histone lysine methyltransferase G9a. G9a H3K9 monomethylation, AlphaScreen, 2 h. Potency, µM (doses to about 102 µM), hits mostly inhibitors. 350,000 compounds, 8.8% hits. Q96KQ7; note: nearly all actives have a fitted effect of over 75% in size
Target sequence (Q96KQ7 913-1193 limits assumed): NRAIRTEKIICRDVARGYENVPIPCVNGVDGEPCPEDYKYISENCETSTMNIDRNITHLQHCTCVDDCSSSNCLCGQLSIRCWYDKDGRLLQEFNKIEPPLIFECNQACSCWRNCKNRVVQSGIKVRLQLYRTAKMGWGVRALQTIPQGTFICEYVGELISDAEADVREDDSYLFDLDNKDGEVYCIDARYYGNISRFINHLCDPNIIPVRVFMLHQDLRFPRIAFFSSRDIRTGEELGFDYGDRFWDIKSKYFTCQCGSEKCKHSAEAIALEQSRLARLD
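Using a bead-based AlphaScreen, monomethylated H3K9 product from 2 h room-temperature reactions (G9a 20 nM, peptide 500 nM, SAM 20 uM) was detected with 0.5 ug/mL rabbit anti-H3K9me1 antibody.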
GRP78 ERSR act: ER stress response induction in glioma | U87-MG GRP78 promoter luciferase reporter, 16 h | Potency, µM, usual class: activators | 420,000 compounds, 0.02% hits | AID 602332; note: series mostly up to about 76 µM; nearly all actives have a fitted effect of over 35% in size
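ERSR induction read as luciferase luminescence (Bright-Glo, 10 min at room temperature) in stably transfected human U87-MG glioma cells exposed to compounds for 16 h, using GRP78 as sensor.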
Numbers stand for hits; [ ] = remark or other dose. The sample as a whole holds a higher share of hits than the screen did. Calls come from the whole dose curve; as a rule, active = well fitted curve in the direction sought with a large enough effect; inconclusive = small, poorly fitted or top-dose-only effect, or another doubt; inactive = no such curve, though single readings can be large; an effect the other way counts as inactive or inconclusive.

Results for CSc1ccccc1NC(=O)c1cc2ncc(Br)cn2n1 ?
Sfp PPTase inh: inconclusive; VDR inhibitor: inactive; ALOX12 inh: inactive; G9a inh: 35µM; GRP78 ERSR act: inactive

How did CN(CC(=O)Nc1ccccc1Oc1ccccc1)Cc1ccccc1F do in these assays?
Sfp PPTase inh: inconclusive; VDR inhibitor: inactive; ALOX12 inh: inactive; G9a inh: 10µM; GRP78 ERSR act: inactive

How did O=C(c1ccc2c(c1)OCO2)N1CCC(c2nnc3n2CCNC3)CC1 do in these assays?
ALOX12 inh: 10µM

Results for COc1ccc(CN(C(=O)CSc2nc3ccc(OC)cc3[nH]2)C2CC2)cc1 ?
ALOX12 inh: inactive

What do the screens show for `O=C(CCCc1nc2ccccc2s1)N1CCCC1c1ccc(F)cc1` (stereo not drawn)?
ALOX12 inh: inactive

Results for COc1cccc(-c2csc(N3CCN(CC(=O)Nc4ccc5c(c4)OCO5)CC3)n2)c1 ?
Sfp PPTase inh: inactive; VDR inhibitor: inactive; ALOX12 inh: inactive; G9a inh: inconclusive; GRP78 ERSR act: inactive

How did COc1ccc(-c2c(-c3cc(OC)cc(OC)c3)n(C)c3ccc(Br)cc23)cc1 do in these assays?
VDR inhibitor: inactive; ALOX12 inh: inactive; G9a inh: inactive[2.33 µM]; GRP78 ERSR act: inactive

Results for COc1ccccc1CNC(=O)C(=O)Nc1nccs1 ?
Sfp PPTase inh: inactive; VDR inhibitor: inactive; ALOX12 inh: inactive; G9a inh: inconclusive; GRP78 ERSR act: inactive

Results for CCN1C(=O)[C@H]2[C@@H](c3ccc(OC)cc3)N[C@]3(CCCN(Cc4cccn4C)C3=O)[C@H]2C1=O ?
ALOX12 inh: inconclusive; GRP78 ERSR act: inactive

Results for CCOC(=O)c1cnc(-n2cc(C)cn2)nc1NCc1ccc2c(c1)OCO2 ?
Sfp PPTase inh: 79µM; VDR inhibitor: inactive; ALOX12 inh: inactive; G9a inh: inactive[12.7 µM]; GRP78 ERSR act: inactive

How did COc1ccc(-c2cnc(C)o2)cc1S(=O)(=O)Nc1cccc(Br)c1 do in these assays?
ALOX12 inh: inactive

How did C/C(=C/C(=O)C(F)(F)F)N1CCN(Cc2ccccc2)CC1 do in these assays?
ALOX12 inh: inactive

How did CC1CCN(CC(=O)Nc2ccc(S(=O)(=O)NC3CC3)cc2)CC1 do in these assays?
Sfp PPTase inh: inactive; VDR inhibitor: inactive; ALOX12 inh: inconclusive; G9a inh: 14.1µM; GRP78 ERSR act: inactive

Results for N#Cc1c(-c2ccccc2)cc(-c2ccccc2)nc1SCC(=O)Nc1ccc(Cl)cc1 ?
VDR inhibitor: inactive; ALOX12 inh: inactive; G9a inh: inconclusive; GRP78 ERSR act: inactive

What do the screens show for `O=C(NC(=S)Nc1ccccc1)C1CCCCC1`?
Sfp PPTase inh: inconclusive; VDR inhibitor: inactive; ALOX12 inh: inactive; GRP78 ERSR act: inactive

How did CC1(C)CC(=O)C(C2C3=C(CC(C)(C)CC3=O)Oc3ccccc32)=C(O)C1 (stereo not drawn) do in these assays?
Sfp PPTase inh: inactive; VDR inhibitor: inactive; ALOX12 inh: inconclusive; G9a inh: 71µM; GRP78 ERSR act: inactive

How did O=C1CN(c2ccccc2)C(=O)N1Cc1ncc(-c2ccccc2)o1 do in these assays?
ALOX12 inh: inactive

Results for Cc1ccccc1C(=O)NCCc1c[nH]c2ccc(Cl)cc12 ?
ALOX12 inh: inactive

How did CCCSc1nc(O)c(C(c2ccc(OC)c(O)c2)c2c(O)nc(SCCC)n(C)c2=O)c(=O)n1C do in these assays?
Sfp PPTase inh: inconclusive; VDR inhibitor: 35µM; ALOX12 inh: inconclusive; G9a inh: 10µM; GRP78 ERSR act: inactive

How did CSc1nc(SCC(=O)O)c2sc3nc(-c4ccccc4)c4c(c3c2n1)CCC4 do in these assays?
Sfp PPTase inh: inactive; VDR inhibitor: inactive; ALOX12 inh: inconclusive; G9a inh: 18µM; GRP78 ERSR act: inactive

Results for O=C1CC(c2ccccc2)N(Cc2ccc(F)c(F)c2)CCCCCN1 (stereo not drawn) ?
ALOX12 inh: inactive

Results for CCN(CC)c1ccc(NC(=O)CN2C(=O)CSc3ncccc32)c(C)c1 ?
Sfp PPTase inh: inactive; VDR inhibitor: inactive; ALOX12 inh: inactive; G9a inh: 79.4µM; GRP78 ERSR act: inactive

How did CCOC(=O)C1=C(C)N(c2ccccc2)C(=O)/C1=C\c1ccco1 do in these assays?
Sfp PPTase inh: 56µM; VDR inhibitor: inactive; ALOX12 inh: inconclusive; G9a inh: 40µM; GRP78 ERSR act: inactive

Results for O=C(NCC(=O)N1CCCC1)C(=O)Nc1cccc2[nH]ccc12 ?
ALOX12 inh: inactive

How did O=C(Nc1ccc(Cl)cc1)Nc1cc(S(=O)(=O)N2CCOCC2)ccc1N1CCCC1 do in these assays?
Sfp PPTase inh: inactive; VDR inhibitor: inactive; ALOX12 inh: inconclusive; G9a inh: 39.8µM; GRP78 ERSR act: inactive

Results for COc1ccc(C)cc1Nc1nc(-c2c[nH]c3ccccc23)cs1 ?
Sfp PPTase inh: 28µM; VDR inhibitor: inactive; ALOX12 inh: inconclusive; G9a inh: 3.2µM; GRP78 ERSR act: inactive

What do the screens show for `COc1cc(/C=N/NC(=O)CCN2CCCCC2)ccc1O`?
Sfp PPTase inh: inactive; VDR inhibitor: inactive; ALOX12 inh: inactive; G9a inh: inconclusive; GRP78 ERSR act: inactive

What do the screens show for `C/C(=N\NS(=O)(=O)c1ccc([N+](=O)[O-])cc1)c1ccc2c(c1)OCO2`?
Sfp PPTase inh: inactive; VDR inhibitor: inactive; ALOX12 inh: inconclusive; G9a inh: inactive; GRP78 ERSR act: inactive

Results for CCCCCCCOc1ccc(C(=O)Oc2ccc(C(C)=O)cc2)cc1 ?
ALOX12 inh: inactive

What do the screens show for `Cc1cc(C(c2ccc(C)o2)c2ccc(C)o2)c(O)c([N+](=O)[O-])c1`?
Sfp PPTase inh: 50µM; VDR inhibitor: inactive; ALOX12 inh: 35µM; G9a inh: 35µM; GRP78 ERSR act: inactive

How did C=CCOC(=O)C1=C[C@H](c2cn(C(C)=O)c3ccccc23)C[C@H](OCc2ccc(CO)cc2)O1 do in these assays?
Sfp PPTase inh: inactive; VDR inhibitor: inactive; ALOX12 inh: 40µM; G9a inh: inactive[12.7 µM]; GRP78 ERSR act: inactive

How did CC(C)(Oc1ccc(Cl)cc1)C(=O)N1CCN(c2nccs2)CC1 do in these assays?
ALOX12 inh: inactive

Results for Cc1ccc(OCCSc2ncccn2)c(C)c1 ?
Sfp PPTase inh: inactive; VDR inhibitor: inactive; ALOX12 inh: inactive; G9a inh: inactive; GRP78 ERSR act: inactive

Results for Cc1ccc(S(=O)(=O)Nc2nc(C)c(C(=O)N/N=C/c3ccccc3)s2)cc1 ?
Sfp PPTase inh: inactive; VDR inhibitor: inactive; ALOX12 inh: inactive; G9a inh: inactive; GRP78 ERSR act: inactive

Results for Cc1sc(NC(=O)C2CCCCC2C(=O)O)c(C(N)=O)c1-c1ccccc1 (stereo not drawn) ?
Sfp PPTase inh: inactive; VDR inhibitor: inactive; ALOX12 inh: inconclusive; G9a inh: 35.5µM; GRP78 ERSR act: inactive

What do the screens show for `O=C1NC(=S)S/C1=C\c1cc2ccccc2nc1N1CCCCC1`?
Sfp PPTase inh: inactive; VDR inhibitor: inactive; ALOX12 inh: inactive; G9a inh: inactive; GRP78 ERSR act: inactive

How did Cc1ccc(CNC(=O)CC(C)S(=O)(=O)c2ccc3c(c2)NC(=O)CS3)o1 (stereo not drawn) do in these assays?
Sfp PPTase inh: 25µM; VDR inhibitor: inactive; ALOX12 inh: inactive; GRP78 ERSR act: inactive

How did Cc1ccc(-c2c3c(=O)n(C)c(=O)n(C)c3cn2Cc2cccnc2)cc1 do in these assays?
Sfp PPTase inh: inactive; VDR inhibitor: inactive; ALOX12 inh: inactive; G9a inh: 7.94µM; GRP78 ERSR act: inactive

What do the screens show for `COc1ccc(CNc2cc(NCCCO)c([N+](=O)[O-])c3nonc23)cc1`?
Sfp PPTase inh: inactive; VDR inhibitor: inactive; ALOX12 inh: inactive; G9a inh: inconclusive; GRP78 ERSR act: inactive

How did O=C(Nc1ccccc1Br)C1CC2CCCC(C1)C2=O (stereo not drawn) do in these assays?
ALOX12 inh: inactive

Results for Cn1ccnc1SCC(=O)n1c2c(c3ccccc31)CCCC2 ?
Sfp PPTase inh: inactive; VDR inhibitor: inactive; ALOX12 inh: inactive; G9a inh: 18µM; GRP78 ERSR act: inactive

What do the screens show for `COC(=O)c1cc(NCc2ccccc2F)ccc1N1CCOCC1`?
Sfp PPTase inh: inactive; VDR inhibitor: inactive; ALOX12 inh: inconclusive; G9a inh: 44.7µM; GRP78 ERSR act: inactive

Results for O=C(CN1CCN(C(c2ccccc2)c2ccccc2)CC1)N1CCOCC1 ?
Sfp PPTase inh: inactive; VDR inhibitor: inactive; ALOX12 inh: inconclusive; G9a inh: 8.9µM; GRP78 ERSR act: inactive

Screening results (PubChem)
